# Test results reported in ChEMBL document CHEMBL3988442, “University of Dundee, Small-Polar-MMV Screening Library” (2021).
# For part of these data: Results with a measured potency or affinity are listed apart.
# Tests used:
# Parameters in all cases: scale not given: direction of the effect not stated beside the values
# [1] = biological target: Protein translocase subunit SecA (Escherichia coli (strain K12)) (UniProt P10408); test: Assay to Identify E. coli SecA ATPase Inhibitors; type: functional; details: 30 µM
# [2] = biological target: T1, Ubiquitin-activating enzyme e1, putative (Leishmania donovani (strain BPK282A1)) (UniProt E9BSI1); test: Leishmania donovani Ubiquitin Activating Enzyme (LdE1); type: functional; details: 30 µM
# T1 sequence (whole entry): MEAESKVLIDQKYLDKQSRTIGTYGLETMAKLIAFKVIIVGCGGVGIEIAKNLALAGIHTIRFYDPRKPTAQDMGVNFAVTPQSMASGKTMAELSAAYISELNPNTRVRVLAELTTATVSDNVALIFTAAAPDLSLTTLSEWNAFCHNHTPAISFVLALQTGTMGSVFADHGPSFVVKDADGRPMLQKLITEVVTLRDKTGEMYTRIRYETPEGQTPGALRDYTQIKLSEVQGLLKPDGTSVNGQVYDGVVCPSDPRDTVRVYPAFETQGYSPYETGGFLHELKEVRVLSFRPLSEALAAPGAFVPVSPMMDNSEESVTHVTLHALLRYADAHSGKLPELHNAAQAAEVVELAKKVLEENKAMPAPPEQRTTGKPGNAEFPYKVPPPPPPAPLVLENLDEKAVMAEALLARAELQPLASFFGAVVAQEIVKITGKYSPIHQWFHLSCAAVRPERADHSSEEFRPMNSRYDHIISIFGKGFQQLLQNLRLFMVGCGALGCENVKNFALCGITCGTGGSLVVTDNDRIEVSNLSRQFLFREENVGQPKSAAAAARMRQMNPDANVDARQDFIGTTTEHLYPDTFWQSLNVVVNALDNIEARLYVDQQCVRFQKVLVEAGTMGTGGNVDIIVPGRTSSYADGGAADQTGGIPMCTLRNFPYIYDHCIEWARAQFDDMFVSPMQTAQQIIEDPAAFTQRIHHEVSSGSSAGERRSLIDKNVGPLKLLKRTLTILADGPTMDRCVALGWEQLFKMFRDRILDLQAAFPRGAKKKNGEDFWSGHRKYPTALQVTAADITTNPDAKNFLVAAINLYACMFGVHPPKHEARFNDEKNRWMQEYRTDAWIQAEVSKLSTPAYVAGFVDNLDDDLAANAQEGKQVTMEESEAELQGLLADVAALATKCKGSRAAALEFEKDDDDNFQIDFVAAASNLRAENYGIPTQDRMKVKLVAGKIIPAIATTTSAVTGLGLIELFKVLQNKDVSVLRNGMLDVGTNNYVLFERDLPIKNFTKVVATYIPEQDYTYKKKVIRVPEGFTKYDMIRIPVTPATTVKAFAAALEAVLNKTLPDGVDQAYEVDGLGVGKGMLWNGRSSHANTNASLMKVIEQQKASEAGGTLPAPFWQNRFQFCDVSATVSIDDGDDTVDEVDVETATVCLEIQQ
# [3] = biological target: AMP-activated protein kinase, AMPK (Homo sapiens) (UniProt P54646+O43741+P54619+Q9UGJ0+Q9Y478+Q13131+Q9UGI9); test: AMP-dependent Kinase enzyme assay. An in vitro enzyme assay that detects ADP turnover that is directly proportional to AMPK activity. This uses naive AMPK that is activated during the assay with MK-8722; type: functional; details: 30 µM
# [4] = biological target: Sialic acid-binding Ig-like lectin 9 (Homo sapiens) (UniProt Q9Y336); test: Hs-Siglec9 ALPHAscreen SOP 20170721; details: 10 µM
# Trypanosoma cruzi = test: Trypanosoma cruzi phosphomannomutase and mannose-1-phosphate guanylyltransferase assay; type: functional; details: 10 µM
# [5] = biological target: T2, Arginase-2, mitochondrial (Homo sapiens) (UniProt P78540); test: in vitro enzyme assay to detect the production of urea directly proportional to the activity of Arginase II; type: functional; details: 33.3 µM; note: in the data most compounds retested in dose-response had high values
# T2 sequence (whole entry): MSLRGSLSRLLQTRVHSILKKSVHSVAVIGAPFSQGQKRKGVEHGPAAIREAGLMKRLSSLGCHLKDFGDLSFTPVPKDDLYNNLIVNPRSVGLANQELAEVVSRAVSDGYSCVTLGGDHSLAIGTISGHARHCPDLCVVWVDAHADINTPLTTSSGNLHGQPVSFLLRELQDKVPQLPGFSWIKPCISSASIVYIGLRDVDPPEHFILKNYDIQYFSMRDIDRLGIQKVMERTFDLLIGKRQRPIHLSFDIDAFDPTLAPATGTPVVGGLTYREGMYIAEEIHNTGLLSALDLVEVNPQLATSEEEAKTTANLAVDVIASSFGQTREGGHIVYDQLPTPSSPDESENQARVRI
# [6] = biological target: T3, Proteasome subunit beta (Trypanosoma cruzi) (UniProt O96673); test: Trypanosoma cruzi proteasome chymotrypsin-like activity (TcProtChymo) assay.; note: in the data most compounds retested in dose-response had high values; type: functional; details: 9.37 µM
# T3 sequence (whole entry): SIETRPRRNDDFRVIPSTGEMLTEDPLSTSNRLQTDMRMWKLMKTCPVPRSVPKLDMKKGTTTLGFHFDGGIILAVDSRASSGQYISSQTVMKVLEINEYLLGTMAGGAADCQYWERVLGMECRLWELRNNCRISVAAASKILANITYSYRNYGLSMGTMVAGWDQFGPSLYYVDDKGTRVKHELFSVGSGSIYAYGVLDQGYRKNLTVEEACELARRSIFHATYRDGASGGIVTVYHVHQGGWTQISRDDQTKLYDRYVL
# Homo sapiens = species: Homo sapiens; test: To identify inhibition of the IFN signalling (Jak-Stat) pathway via expression of an eGFP reporter gene under the control of an IFN-stimulated response element (ISRE) containing MxA promoter.; type: functional; details: 30 µM
# [7] = biological target: T4, Tyrosyl-tRNA synthetase, putative (Trypanosoma cruzi (strain CL Brener)) (UniProt Q4DSP6); test: Trypanosoma cruzi tyrosyl tRNA synthetase (TcYRS) _High Tyrosine SOP; type: functional; details: 30 µM; note: in the data most compounds retested in dose-response had high values
# T4 sequence (whole entry): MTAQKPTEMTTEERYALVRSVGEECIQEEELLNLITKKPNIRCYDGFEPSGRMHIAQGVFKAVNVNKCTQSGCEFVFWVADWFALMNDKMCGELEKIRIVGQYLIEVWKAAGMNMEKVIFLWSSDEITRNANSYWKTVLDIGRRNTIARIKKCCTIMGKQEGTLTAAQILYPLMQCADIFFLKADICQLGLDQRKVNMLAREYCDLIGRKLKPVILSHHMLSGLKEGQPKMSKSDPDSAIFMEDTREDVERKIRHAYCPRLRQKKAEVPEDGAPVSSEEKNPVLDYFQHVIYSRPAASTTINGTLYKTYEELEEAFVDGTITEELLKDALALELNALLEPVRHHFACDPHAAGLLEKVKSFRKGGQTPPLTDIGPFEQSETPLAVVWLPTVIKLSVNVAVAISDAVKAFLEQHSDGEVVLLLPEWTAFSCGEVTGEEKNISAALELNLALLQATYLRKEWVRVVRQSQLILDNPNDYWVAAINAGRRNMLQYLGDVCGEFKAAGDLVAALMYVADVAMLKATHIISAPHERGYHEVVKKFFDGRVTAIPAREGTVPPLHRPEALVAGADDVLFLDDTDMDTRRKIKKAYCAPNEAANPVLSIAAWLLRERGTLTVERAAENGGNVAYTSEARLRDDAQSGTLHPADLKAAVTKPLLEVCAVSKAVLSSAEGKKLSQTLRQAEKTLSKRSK
# [8] = biological target: T4, Tyrosyl-tRNA synthetase, putative (Trypanosoma cruzi (strain CL Brener)); test: Trypanosoma cruzi tyrosyl tRNA synthetase (TcYRS) SOP; type: functional; details: 30 µM
# [9] = biological target: Chromo domain-containing protein 1 (Saccharomyces cerevisiae (strain ATCC 204508 / S288c) (Baker's yeast)) (UniProt P32657); test: ScCHD-1 Enzyme Inhibition Assay; type: functional; details: 30 µM; note: in the data most compounds retested in dose-response had high values
# Sequence of Chromo domain-containing protein 1 (Saccharomyces cerevisiae (strain ATCC 204508 / S288c) (Baker's yeast)) (P32657 whole entry, the tested form may be a part): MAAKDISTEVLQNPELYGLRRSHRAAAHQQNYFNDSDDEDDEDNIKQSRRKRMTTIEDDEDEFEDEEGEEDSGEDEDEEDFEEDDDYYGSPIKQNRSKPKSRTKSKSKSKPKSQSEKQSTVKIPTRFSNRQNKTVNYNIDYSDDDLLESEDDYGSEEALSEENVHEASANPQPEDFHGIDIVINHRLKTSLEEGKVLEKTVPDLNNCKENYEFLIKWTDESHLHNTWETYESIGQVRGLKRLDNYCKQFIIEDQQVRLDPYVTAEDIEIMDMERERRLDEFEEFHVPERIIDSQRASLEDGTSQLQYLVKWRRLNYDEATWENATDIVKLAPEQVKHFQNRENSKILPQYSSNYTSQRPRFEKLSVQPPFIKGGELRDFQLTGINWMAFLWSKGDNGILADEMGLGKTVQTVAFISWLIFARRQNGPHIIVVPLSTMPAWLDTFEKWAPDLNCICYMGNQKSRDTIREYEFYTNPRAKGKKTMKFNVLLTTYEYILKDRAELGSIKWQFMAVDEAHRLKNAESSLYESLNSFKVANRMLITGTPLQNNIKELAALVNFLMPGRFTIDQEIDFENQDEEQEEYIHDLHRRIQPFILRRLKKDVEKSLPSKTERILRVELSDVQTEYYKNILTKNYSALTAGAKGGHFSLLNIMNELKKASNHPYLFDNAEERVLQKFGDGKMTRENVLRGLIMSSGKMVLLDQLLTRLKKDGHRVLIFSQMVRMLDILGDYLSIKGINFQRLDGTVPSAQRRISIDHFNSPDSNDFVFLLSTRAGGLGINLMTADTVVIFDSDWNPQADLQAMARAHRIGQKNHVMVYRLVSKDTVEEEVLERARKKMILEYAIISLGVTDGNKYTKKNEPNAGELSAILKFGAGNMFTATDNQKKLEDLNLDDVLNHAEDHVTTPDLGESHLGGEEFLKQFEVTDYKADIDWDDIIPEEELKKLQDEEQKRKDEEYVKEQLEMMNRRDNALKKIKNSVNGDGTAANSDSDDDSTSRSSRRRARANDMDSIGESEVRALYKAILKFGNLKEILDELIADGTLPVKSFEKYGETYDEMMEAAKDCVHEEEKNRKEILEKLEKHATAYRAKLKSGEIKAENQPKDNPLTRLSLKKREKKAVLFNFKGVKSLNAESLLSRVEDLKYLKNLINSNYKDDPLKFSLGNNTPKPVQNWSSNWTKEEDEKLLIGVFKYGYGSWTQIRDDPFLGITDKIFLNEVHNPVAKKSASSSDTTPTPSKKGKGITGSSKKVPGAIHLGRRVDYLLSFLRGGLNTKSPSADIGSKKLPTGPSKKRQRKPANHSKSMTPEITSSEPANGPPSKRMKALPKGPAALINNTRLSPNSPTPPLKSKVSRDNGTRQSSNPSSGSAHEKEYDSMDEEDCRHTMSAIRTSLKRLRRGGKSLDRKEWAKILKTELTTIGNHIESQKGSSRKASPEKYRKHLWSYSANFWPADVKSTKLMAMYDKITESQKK
# Sequence of Protein translocase subunit SecA (Escherichia coli (strain K12)) (P10408 whole entry): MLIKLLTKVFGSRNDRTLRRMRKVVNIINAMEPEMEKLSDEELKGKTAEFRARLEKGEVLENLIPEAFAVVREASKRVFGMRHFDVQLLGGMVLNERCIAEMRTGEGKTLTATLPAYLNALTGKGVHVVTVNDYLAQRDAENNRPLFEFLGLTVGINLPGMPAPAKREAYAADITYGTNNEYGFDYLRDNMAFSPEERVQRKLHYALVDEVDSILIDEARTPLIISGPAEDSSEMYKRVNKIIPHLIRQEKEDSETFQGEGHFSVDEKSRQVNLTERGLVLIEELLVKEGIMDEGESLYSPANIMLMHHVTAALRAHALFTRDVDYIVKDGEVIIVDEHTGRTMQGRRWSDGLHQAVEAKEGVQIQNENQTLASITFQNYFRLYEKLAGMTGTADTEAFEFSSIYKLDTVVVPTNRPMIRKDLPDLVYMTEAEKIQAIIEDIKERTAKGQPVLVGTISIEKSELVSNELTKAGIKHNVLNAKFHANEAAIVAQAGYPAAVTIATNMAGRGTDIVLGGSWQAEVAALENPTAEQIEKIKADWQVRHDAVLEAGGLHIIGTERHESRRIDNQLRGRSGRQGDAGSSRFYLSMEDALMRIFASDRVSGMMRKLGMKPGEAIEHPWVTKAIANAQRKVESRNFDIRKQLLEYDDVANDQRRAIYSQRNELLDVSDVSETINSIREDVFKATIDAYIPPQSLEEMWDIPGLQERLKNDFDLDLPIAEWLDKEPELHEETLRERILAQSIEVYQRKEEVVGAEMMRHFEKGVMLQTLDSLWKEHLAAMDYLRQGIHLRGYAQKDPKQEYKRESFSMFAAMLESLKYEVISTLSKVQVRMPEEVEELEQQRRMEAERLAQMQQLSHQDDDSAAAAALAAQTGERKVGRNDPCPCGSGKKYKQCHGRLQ
# Sequence of Sialic acid-binding Ig-like lectin 9 (Homo sapiens) (Q9Y336 whole entry): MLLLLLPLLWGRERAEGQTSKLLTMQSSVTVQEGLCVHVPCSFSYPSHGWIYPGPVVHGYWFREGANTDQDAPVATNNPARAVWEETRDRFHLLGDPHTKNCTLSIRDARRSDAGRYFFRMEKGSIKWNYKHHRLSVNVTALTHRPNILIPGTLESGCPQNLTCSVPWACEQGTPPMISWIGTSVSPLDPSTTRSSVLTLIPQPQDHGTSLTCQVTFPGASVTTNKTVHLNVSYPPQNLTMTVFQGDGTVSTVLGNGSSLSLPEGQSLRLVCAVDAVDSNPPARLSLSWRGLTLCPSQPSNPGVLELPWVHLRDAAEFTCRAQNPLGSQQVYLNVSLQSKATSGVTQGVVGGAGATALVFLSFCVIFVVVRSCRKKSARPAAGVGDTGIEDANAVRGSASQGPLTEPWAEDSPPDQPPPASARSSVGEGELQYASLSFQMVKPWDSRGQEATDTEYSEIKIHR
SMILES,Percent Effect [1],Percent Effect [2],Percent Effect [3],Percent Effect [4],Percent Effect (Trypanosoma cruzi),Percent Effect [5],Percent Effect [6],Percent Effect (Homo sapiens),Percent Effect [7],Percent Effect [8],Percent Effect [9]
Cn1ccc(C(=O)NC2CCC23CCN(Cc2cccnc2)CC3)c1 (stereo unspecified),-1.54%,2.74%,5.78%,0.617%,0%,0.399%,5.39%,2.32%,-1.04%,-3.7%,0.517%
COCCC(=O)N1CC2(CCN(Cc3ccoc3)C2)C1,-1.14%,13.3%,3.09%,-10.1%,-6.69%,5.36%,17.7%,9.94%,4.25%,1.28%,-1.88%
Cc1csc(CNC(=O)Nc2cc(C(F)(F)F)c[nH]c2=O)n1,-1.61%,6.94%,2.39%,2.89%,6.71%,1.77%,13.3%,8.26%,7.37%,10.3%,-3.2%
Cc1nc(CCNC(=O)NCc2ccc(N(C)C)nc2)cs1,-4.75%,13.5%,-4.65%,3.94%,1.79%,-0.401%,12.1%,-114%,9.36%,16.1%,-4.66%
N#CCCCS(=O)(=O)N1CCCC1CC(=O)c1cccs1 (stereo unspecified),-2.19%,2.7%,-3.83%,2.31%,-1.93%,-3.81%,3.1%,-1.42%,-0.529%,-4.88%,-0.34%
Cc1nc(C)n(CC2CCCN2CC(=O)NCCc2ccccc2)n1 (stereo unspecified),0.351%,0%,2.9%,4.24%,1.37%,1.36%,12.4%,-18.8%,1.07%,2.5%,-5.02%
CNC(=O)C1CCN(C(=O)c2cccn2Cc2cccs2)CC1,-4.47%,-2.6%,1.37%,-5.3%,-5.99%,2.85%,6.25%,40.1%,6.8%,9.76%,-7.72%
CN(C(=O)C1CSCN1S(=O)(=O)c1ccc(F)cc1)C1CC1 (stereo unspecified),-6.46%,0%,-0.918%,1.18%,-5.57%,-2.73%,6.27%,-19.6%,3.23%,11.1%,0.714%
Cc1ccc(N2CCN(C(=O)COc3ccccc3)CC2)nn1,-2.94%,8.22%,6.52%,-4.33%,-3.92%,-0.909%,10.8%,13.2%,5.38%,17.5%,-6.41%
CN(Cc1ccsc1)C(=O)Nc1ccc(S(=O)(=O)N(C)C)cc1,-1.98%,17.7%,-2.37%,-9.54%,-1.79%,-0.38%,-0.0819%,-7.23%,6.4%,21.5%,-6.52%
Cc1cnn(CC2CCCN2Cc2coc(-c3ccccc3)n2)c1 (stereo unspecified),0.182%,-11%,-9.12%,16.7%,6.46%,1.82%,1.77%,-7.46%,3.23%,5%,-6.56%
COc1ccc(CCC(=O)Nc2cccnc2N2CCCC2)cc1Br,-6.14%,8.11%,-7.1%,0.341%,-5.57%,2.81%,3.42%,13.8%,5.42%,6.17%,-2.84%
CN1CCOC(CNCc2coc(-c3cccs3)n2)C1 (stereo unspecified),-2.66%,22.8%,-18.2%,-13.1%,5.38%,3.42%,8.27%,12.8%,8.37%,21.5%,-14.2%
Cc1cnc(CN(C)C2CCN(CCn3cc(C#N)cn3)C2)o1 (stereo unspecified),2.65%,16.2%,-13.3%,-2.11%,-7.83%,-2%,21.4%,6.73%,3.45%,11.1%,-2.79%
COc1ccc(NC(=O)c2ccc(-n3ncc(C#N)c3N)cc2)cn1,-3.59%,10.1%,0.744%,15.3%,-3.68%,-4.94%,0.901%,8.55%,4.43%,8.86%,-4.68%
COc1cccc(OCC2CCCN(C3CCN(C(C)=O)CC3)C2)c1 (stereo unspecified),-0.921%,5.41%,0.304%,-4.78%,-3.67%,1.43%,18.4%,-5.82%,4.76%,12.2%,-2.6%
CCNC(=O)c1ncn2c1CN(C)S(=O)(=O)c1ccccc1-2,0.812%,2.74%,2.65%,7.01%,-2.58%,-2%,14%,11%,1.04%,6.17%,-0.402%
Cc1ccc(S(=O)(=O)N2C[C@H]3C[C@H](NC(=O)c4ccnn4C)[C@H]3C2)cc1,-1.89%,-6.76%,9.6%,1.27%,-0.988%,-3.02%,-3.28%,84.1%,2.15%,3.9%,14%
CN1CCC(Cc2cc(Nc3ncccn3)ncn2)CC1,-1.87%,6.76%,11.2%,0.0242%,-1.98%,-1.16%,2.34%,6.81%,4.3%,9.09%,-10.4%
CC(C(=O)N1CCCN(c2ncccc2C#N)CC1)n1cccn1 (stereo unspecified),-3.42%,10.5%,0.522%,-3.82%,-6.63%,4.68%,4.32%,3.06%,5.42%,11.1%,-6.77%
O=C(NCCNc1ncccn1)N1CCCC(C(F)(F)F)C1 (stereo unspecified),-2.28%,10.8%,3.11%,-0.403%,-2.12%,-1.43%,7.59%,6.58%,4.76%,19.5%,-5.39%
